# The list is not random: actives were taken first. Their share in the collection is about 12%.
# JMJD2A Tudor inh – qHTS Assay for Inhibitors of JMJD2A-Tudor Domain | AID 504339, 2011 | Lysine-specific demethylase 4A (Homo sapiens), O75164 | Potency, µM (series often up to 114 µM), usual class: inhibitors | AlphaScreen JMJD2A-Tudor / H3K4me3 peptide binding | 390,000 compounds, 4.4% hits; further: nearly all actives have a fitted effect of over 50% in size
# G9a inh – qHTS Assay for Inhibitors of Histone Lysine Methyltransferase G9a | Histone-lysine N-methyltransferase EHMT2 (Homo sapiens), Q96KQ7 | Potency, µM (doses to about 102 µM), actives largely listed as inhibitors | G9a H3K9 monomethylation, AlphaScreen, 2 h | 350,000 compounds, 8.8% hits | AID 504332, 2011; further: nearly all actives have a fitted effect of over 75% in size
# Target sequence (Q96KQ7 913-1193 limits assumed): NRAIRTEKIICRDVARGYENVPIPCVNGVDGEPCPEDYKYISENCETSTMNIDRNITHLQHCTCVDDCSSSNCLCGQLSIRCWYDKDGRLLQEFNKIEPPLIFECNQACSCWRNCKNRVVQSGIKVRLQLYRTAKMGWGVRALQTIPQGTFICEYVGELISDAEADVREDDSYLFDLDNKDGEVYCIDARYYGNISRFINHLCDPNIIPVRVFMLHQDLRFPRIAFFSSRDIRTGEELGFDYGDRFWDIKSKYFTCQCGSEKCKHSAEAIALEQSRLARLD
#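 AlphaScreen detection with an anti-monomethyl H3K9 antibody quantified product after a 2 h room-temperature reaction containing 500 nM biotinylated H3K9 peptide, 20 µM SAM and 20 nM enzyme, which had been preincubated 15 min with compound.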
# BAZ2B block – qHTS Assay for Inhibitors of BAZ2B. AID 504333, 2011. Potency, µM (highest dose often 114 µM), actives largely listed as inhibitors. AlphaScreen BAZ2B-H3K14Ac peptide displacement. Bromodomain adjacent to zinc finger domain protein 2B (Homo sapiens), Q9UIF8. 360,000 compounds, 4.4% hits; further: nearly all actives have a fitted effect of over 60% in size
#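 AlphaScreen displacement of biotin-H3(5-23)K14Ac peptide (50 nM final) from BAZ2B (50 nM final) in PBS pH 7.4, 0.01% Tween-20; complex preformed 30 min RT, then compounds (top 110 uM) 30 min RT, beads 20 min dark.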
# PLK1 PBD inh – qHTS for Inhibitors of PLK1-PDB (polo-like kinase 1 - polo-box domain): Primary Screen; Serine/threonine-protein kinase PLK1 (Homo sapiens), P53350; Plk1 PBD binding of FITC phosphopeptide, fluorescence polarization; Potency, µM, most hits filed as inhibitors; 360,000 compounds, 2.8% hits; AID 720504, 2013; further: series mostly up to about 57 µM; nearly all actives have a fitted effect of over 65% in size
# Sfp inh – qHTS Assay for Inhibitors of Bacillus subtilis Sfp phosphopantetheinyl transferase (PPTase) | 4'-phosphopantetheinyl transferase ffp (Bacillus subtilis), Q9F4F7 | Biochemical Sfp PPTase activity, qHTS | Potency, µM, actives largely listed as inhibitors | 310,000 compounds, 3.5% hits;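 further: the enzyme is Sfp with the accession as filed and its product quenches rhodamine fluorescence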
#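 With Hepes-Na pH 7.6 buffer containing 10 mM MgCl2, Sfp (15 nM) modified BHQ-2-YbbR (12.5 uM) using rhodamine-CoA (5 uM). Two reads 30 minutes apart at 525/598 nm yielded each well's rate.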
# HP1b binding inh – HTS for Inhibitors of HP1-beta Chromodomain Interactions with Methylated Histone Tails. Potency, µM (titrated, usually from 114 µM), actives largely listed as inhibitors. AlphaScreen HP1-beta / biotin-H3K9me3 peptide binding. AID 540317, 2011. Chromobox protein homolog 1 (Homo sapiens), P83916. 390,000 compounds, 0.56% hits; further: nearly all actives have a fitted effect of over 70% in size
# Target sequence (P83916 whole entry, looked up): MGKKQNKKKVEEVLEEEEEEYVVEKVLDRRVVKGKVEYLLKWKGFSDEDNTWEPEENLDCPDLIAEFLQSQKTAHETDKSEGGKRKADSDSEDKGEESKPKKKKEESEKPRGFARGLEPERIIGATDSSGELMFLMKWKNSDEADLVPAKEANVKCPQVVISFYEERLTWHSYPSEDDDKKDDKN
#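 AlphaScreen: HP1-beta (50 nM) preformed 30 min with biotin-H3(1-18)K9me3 peptide (50 nM) in PBS pH 7.4, 0.01% Tween-20. Compound added for 30 min at RT, then streptavidin donor/nickel chelate acceptor beads (10 ug/mL) for 30 min.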
# A number is an active result; n = inactive; u = inconclusive; x = no result shown; [ ] = another dose, or the depositor's remark. The call rests on the fitted dose curve; in most records, active means well fitted curve in the direction sought with a large enough effect; inconclusive means small, poorly fitted or top-dose-only effect, or another doubt; inactive means no such curve, though single readings can be large; an effect the other way counts as inactive or inconclusive.
SMILES,JMJD2A Tudor inh,G9a inh,BAZ2B block,PLK1 PBD inh,Sfp inh,HP1b binding inh
Fc1ccc(CN2CCSCC2)cc1F,4µM,32µM,u,n,n,u
Cc1ccc(NC(=S)Nc2ccccn2)c(C)c1,n,u,n,u,n,n
Cc1ccc(-n2cc[nH]c2=S)cc1C,35µM,u,n,n,79µM,n
Cc1cc(SCC(=O)N2CCCC2=O)nc2c(C)cccc12,n,n,n,n,x,n
O=C(CCn1cccn1)NCc1ccc(Cl)cc1,n,n,n,x,x,n
CC(C)c1ccccc1NC(=O)Cn1cnc2c1c(=O)n(C)c(=O)n2C,n,n,n,x,x,n
Cn1c(SCC(=O)Nc2ccc3nc(SCC(=O)N4CCCC4)sc3c2)nnc1-c1ccc(N)cc1,n,10µM,u,u,n,n
CC(=O)c1c(C)[nH]c(C(=O)OCC(=O)N2CCN(S(=O)(=O)c3ccc(C)cc3)CC2)c1C,n,n[12.7 µM],50µM,n,x,n
COc1ccc(Cl)cc1NC(=O)C1CSC(c2ccncc2)=N1 (centres undefined),n,11µM,n,n,u,n
CCN(CC)c1ccc(NC(=O)CCS(=O)(=O)c2ccc(Br)cc2)c(C)c1,11.2µM,10µM,11.2µM,26.7µM,n,12.6µM
Cc1[nH]c2ccccc2c1NC(=O)CN1CCN(C(=O)c2ccco2)CC1,n,n,n,n,44.7µM,n
CCc1cc2ccc(OC)cc2nc1SCC(=O)NNC(=O)c1ccco1,n,50µM,n,n,n,n
CCCN1CCN(CCNC(=O)Nc2ccccc2OCC)CC1,n,n,n,x,x,n
COC(=O)CCC(=O)OC1(C)C(=O)C2=CN(Cc3ccc(OC)cc3)C(c3ccc(OC)cc3)=CC2=C(Br)C1=O (centres undefined),50µM,x,x,u,n,u
COc1cccc(N2CCN(C3=NS(=O)(=O)C(c4ccc(C)cc4)=C3C)CC2)c1,n,n,n,x,x,n
CCOC(=O)c1cc2sc(C)cc2n1CCCN1C(=O)c2ccccc2C1=O,n,n,n,n,n,n
COc1ccc(/C=N/N=C2/NC(=O)C(CC(=O)NC(C)C)S2)cc1 (centres undefined),n,n,n,n,n,n
COc1cc(C(=O)NC(C)c2cccc3ccccc23)cc(OC)c1OC (centres undefined),n,n,n,n,n,n
CCN(CC(=O)Nc1ccc(Br)cc1)CC(=O)Nc1cc(C)on1,n,79.4µM,n,n,x,n
CCOc1cc(/C=C2\SC(=S)N(N3CCOCC3)C2=O)ccc1O,n,n[12.7 µM],n,n,n,n
Fc1cccc(CN2CCCCCCC2)c1,2µM,13µM,u,n,n,u
N#CC1=C(N)n2c(s/c(=C\c3ccco3)c2=O)=C(C#N)C1c1ccco1 (centres undefined),56µM,u,u,u,n,79µM
OC1OC[C@@H](O)[C@H](O)[C@@H]1O (some centres undefined),x,n,x,x,n,x
Cc1ccc(C)c(-n2c(-c3ccc4c(c3)OCO4)n[nH]c2=S)c1,25µM,4µM,u,n,n,n
COC(=O)c1c(N)n(-c2cc(Cl)cc(Cl)c2)c2nc3ccccc3nc12,n,n,u,x,x,n
SMILES,JMJD2A Tudor inh,G9a inh,BAZ2B block,PLK1 PBD inh,Sfp inh,HP1b binding inh
O=C(Nc1ccnn1C1CCN(C(=O)CCc2ccc(F)cc2)CC1)C1CCOC1 (centres undefined),n,n,n,n,n,n
Cc1ccc(S(=O)(=O)N2CCC(=O)c3ccccc32)cc1,x,x,x,n,x,x
O=C1/C(=C/c2ccc(F)cc2)SC(=S)N1N1CCOCC1,n,n[12.7 µM],n,n,n,n
O=C(C[C@H]1CC[C@@H]2[C@H](COC[C@@H](O)CN2Cc2ccc(Cl)cc2)O1)NCCc1ccccc1,x,x,x,n,x,x
CN(C)C(=O)c1cc(C(=O)c2ccccc2C(F)(F)F)c[nH]1,u,n,n,26.7µM,n,n
Cc1nnnn1/C(=C\c1ccccc1)C(=O)OCC(=O)NC(C)(C)C,n,n,n,n,n,n
CC(NC(=O)c1cnccn1)c1ccc(S(N)(=O)=O)cc1 (centres undefined),n[11.4 µM],x,n,27µM,n,n
COc1ccc(-c2csc3ncnc(N4CCN(c5ccccc5O)CC4)c23)cc1,n,x,n,n,n,n
Cc1cccc(NC(=O)CO/N=C/c2ccc3c(c2)OCO3)c1,n,n,n,n,n,n
COC(=O)c1cccc(N2C(=O)c3cccnc3C2=O)c1,44.7µM,u,n,n,n,n
CC1CCc2c(sc3nc(CN4CCOCC4)nc(N4CCc5ccccc5C4)c23)C1 (centres undefined),u,u,u,n,n,n
COc1ccc2sc(N(CCCN(C)C)C(=O)c3ccc(C(=O)c4ccccc4)cc3)nc2c1,50.1µM,44.7µM,u,n,x,n
CCN(c1ccccc1)S(=O)(=O)c1ccc(NC(=O)c2nc(SC(C)C)ncc2Cl)cc1,n,n,n,x,x,n
Cc1c(Cl)c(-c2n[nH]c(=S)n2-c2ccccc2)nn1C,4.47µM,8.91µM,n,n,u,n
COc1ccc(C2c3c(n(CCc4ccccc4)cnc3=N)Oc3ccc4ccccc4c32)cc1OC (centres undefined),56µM,x,x,x,x,x
Cc1nnc2ccc(-c3ccc(NC(=O)c4ccc(Cl)nc4)cc3)nn12,x,79.4µM,n,x,n,x
CC(=O)N1c2ccccc2C(=O)C1N1CCN(c2cc(Cl)ccc2C)CC1 (centres undefined),n,7.94µM,u,x,x,n
CCOC(=O)C(=N/O)/C(C)=N/NC(C)=O,n,7.1µM,n,n,u,n
COC(=O)c1ccc(CNC(=O)CNC(=O)c2sc3ccccc3c2Cl)cc1,n,n,n,n,x,n
O=[N+]([O-])c1cccc(-c2ccc(SCc3cccnc3)nn2)c1,n,n,u,n,n,n
Cc1cc(/C=C(/C#N)c2nc3ccccc3[nH]2)c(C)n1-c1cc(C(=O)O)cc(C(=O)O)c1,25µM,13µM,40µM,u,n,u
COc1cc(C2c3c([nH]c(=O)[nH]c3=O)Nc3ccc4ccccc4c32)ccc1O (centres undefined),u,50µM,u,u,u,u
O=c1c2ccc(Cl)cc2[nH]c(=S)n1CCCN1CCOCC1,u,44.7µM,n,n,n,n
CNC(=O)Cn1nc(-c2ccc(C)cc2)c2ccccc2c1=O,u,n,n,12µM,n,n
Cc1ccc(C(=O)Nc2c(C)cc(C)c3cccnc23)cc1,n,n,n,n,n,n
COc1ccc(C)cc1NC(=O)COC(=O)c1ccc([N+](=O)[O-])o1,n,n,n,n,n,n
Cc1nc(NC(=O)/C=C/c2ccco2)sc1C,n,u,u,n,70.8µM,n
O=[N+]([O-])c1cc(C(F)(F)F)cc([N+](=O)[O-])c1NN=C1CCCCC1,22µM,10µM,11µM,u,u,20µM
COc1ccc2c(c1)CCN=C2Cc1ccc(OC)c(OC)c1,n,3.98µM,n,n,n,n
Cc1cc(NC(=O)CSc2nc3ccsc3c(=O)n2Cc2ccccn2)n[nH]1,n,n,79.4µM,n,n,n

# Assay outcomes as filed in PubChem BioAssay.
